Assay results reported in PubChem BioAssay.
Activity calls are given as the source filed them. Unless noted, the rule behind the calls is not given here.

Key:
[1] = A549 cell viability effects, profiling panel, calcein-AM fluorescence, 48 h, basal (AID 1162); settings: higher = more signal; note: test concentration not given here
[2] = adipocyte viability effects, profiling panel, cell-based, 3T3-L1 adipocytes, calcein-AM fluorescence, 48 h, basal (AID 1163); settings: 3T3-L1 adipocytes viability, higher = more signal; note: test concentration not given here
[3] = HepG2 cell viability effects, profiling panel, calcein-AM fluorescence, 48 h, basal (AID 1164); settings: higher = more signal; note: test concentration not given here
[4] = MM1S cell viability effects, profiling panel, calcein-AM fluorescence, 48 h, basal (AID 1165); settings: higher = more signal;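 note: viability of MM1S multiple myeloma cells under basal unstimulated conditions; test concentration not given here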
[5] = basal RPMI8226 viability, no added stimulus, profiling panel, cell-based, calcein-AM fluorescence, 48 h, PK04 Diversity Set (AID 1166); settings: RPMI8226 myeloma viability, higher = more signal;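 note: cells grown under basal conditions without added stimulus; test concentration not given here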
[6] = basal HepG2 mitochondrial membrane potential changes, profiling panel, cell-based, JC-1 fluorescence, 24 h, 100 nL compound (AID 1167); settings: higher = more signal; note: test concentration not given here
[7] = basal 3T3-L1 adipocyte mitochondrial potential changes, profiling panel, cell-based, JC-1 fluorescence, 3T3-L1 adipocytes, 24 h, 100 nL compound (AID 1168); settings: JC-1 mitochondrial fluorescence, higher = more signal, called active from +8 up or from −8 down; note: test concentration not given here
[8] = basal RPMI8226 mitochondrial membrane potential changes, profiling panel, cell-based, JC-1 fluorescence, 24 h, 100 nL compound (AID 1169); settings: RPMI8226 myeloma, JC-1 mitochondrial potential fluorescence, higher = more signal; note: test concentration not given here
[9] = basal MM1S mitochondrial membrane potential changes, profiling panel, cell-based, JC-1 fluorescence, 24 h, 100 nL compound (AID 1170); settings: higher = more signal; note: test concentration not given here
[10] = A549 lung cancer cell viability effects, profiling panel, resazurin fluorescence, 24 h, PK04 Diversity Set (AID 1171); settings: higher = more signal, called active from +8 up or from −8 down; note: test concentration not given here
[11] = HepG2 liver cancer cell viability effects, profiling panel, resazurin fluorescence, 24 h, PK04 Diversity Set (AID 1172); settings: higher = more signal; note: test concentration not given here
[12] = basal S. cerevisiae growth modulation, no modifier, primary screen, OD600, strain BY4716, 24 h, basal condition (AID 1173); settings: OD600, 24 h, higher = more signal, called active from +8 up or from −8 down
[13] = MM1S myeloma cell viability, profiling panel, resazurin fluorescence, basal, 24 h, PK04 Diversity Set (AID 1174); settings: higher = more signal, called active from +8 up or from −8 down;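 note: MM1S multiple myeloma cell line; test concentration not given here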
[14] = biological target: Dihydroorotate dehydrogenase (quinone), mitochondrial (Plasmodium falciparum (isolate 3D7)) (UniProt Q08210); test: PfDHODH enzyme inhibitors, primary screen, biochemical, C-terminal His tag, absorbance 600 nm (AID 1175); settings: DCIP absorbance 600 nm, higher = more signal, called active from +8 up or from −8 down;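 note: recombinant parasite enzyme with a five histidine tag at its C terminus; test concentration not given here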
Sequence of Dihydroorotate dehydrogenase (quinone), mitochondrial (Plasmodium falciparum (isolate 3D7)) (Q08210 whole entry, looked up): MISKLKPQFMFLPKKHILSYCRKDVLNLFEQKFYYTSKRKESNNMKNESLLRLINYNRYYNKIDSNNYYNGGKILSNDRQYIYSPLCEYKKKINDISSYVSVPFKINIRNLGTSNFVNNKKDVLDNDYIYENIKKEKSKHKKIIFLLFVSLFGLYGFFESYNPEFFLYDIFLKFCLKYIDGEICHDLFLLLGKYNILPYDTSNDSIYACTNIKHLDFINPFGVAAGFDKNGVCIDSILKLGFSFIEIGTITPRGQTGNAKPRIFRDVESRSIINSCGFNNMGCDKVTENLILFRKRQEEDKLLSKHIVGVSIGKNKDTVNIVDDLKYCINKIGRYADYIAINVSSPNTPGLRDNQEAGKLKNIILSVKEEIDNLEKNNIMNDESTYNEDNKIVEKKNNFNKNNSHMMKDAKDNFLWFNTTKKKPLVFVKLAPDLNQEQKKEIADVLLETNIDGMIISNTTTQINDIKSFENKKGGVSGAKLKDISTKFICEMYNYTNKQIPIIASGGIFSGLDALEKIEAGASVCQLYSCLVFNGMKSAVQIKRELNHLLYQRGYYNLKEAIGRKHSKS

[15] = P. aeruginosa biofilm formation inhibitors, primary screen, strain PAO1, LB-PBS medium, absorbance 600 nm (AID 1176); note: test concentration not given here; settings: P. aeruginosa PAO1 growth/biofilm, A600, 12 h; higher = more signal
[16] = S. cerevisiae RM11-1a growth modifiers, primary screen, strain RM11-1a, OD600, basal, 24 h (AID 1177); settings: OD600, 24 h, higher = more signal, called active from +8 up or from −8 down;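 note: cultures grown under basal conditions with no added stressor; test concentration not given here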
[17] = E. coli acrAB mutant growth effects, primary screen, E. coli filamentation inducers, strain DRC39, OD650, 24 h (AID 1178); settings: higher = more signal, called active from +8 up or from −8 down;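 note: growth measured as culture turbidity by optical density at 650 nm; test concentration not given here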
[18] = E. coli acrAB mutant growth effects, primary screen, E. coli filamentation inducers, strain DRC39, OD650, 48 h (AID 1179);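 note: screen aims at cell division blockers that make cells filament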; settings: E. coli DRC39 delta-acrAB growth, higher = more signal, called active from +8 up or from −8 down
[19] = RPMI8226 myeloma cell viability, profiling panel, resazurin fluorescence, basal, 24 h, PK04 Diversity Set (AID 1180); settings: higher = more signal;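 note: RPMI8826 multiple myeloma cell line at 5000 cells per well; test concentration not given here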
[20] = biological target: E3 ubiquitin-protein ligase XIAP (Homo sapiens) (UniProt P98170); test: XIAP binders, primary screen, biophysical, small-molecule microarray, fluorescence 635 nm (AID 1181); settings: small-molecule microarray binding, higher = more signal;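 note: score merges 667 nm emission and signal to noise over triplicate slides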
Sequence of E3 ubiquitin-protein ligase XIAP (Homo sapiens) (P98170 whole entry, looked up): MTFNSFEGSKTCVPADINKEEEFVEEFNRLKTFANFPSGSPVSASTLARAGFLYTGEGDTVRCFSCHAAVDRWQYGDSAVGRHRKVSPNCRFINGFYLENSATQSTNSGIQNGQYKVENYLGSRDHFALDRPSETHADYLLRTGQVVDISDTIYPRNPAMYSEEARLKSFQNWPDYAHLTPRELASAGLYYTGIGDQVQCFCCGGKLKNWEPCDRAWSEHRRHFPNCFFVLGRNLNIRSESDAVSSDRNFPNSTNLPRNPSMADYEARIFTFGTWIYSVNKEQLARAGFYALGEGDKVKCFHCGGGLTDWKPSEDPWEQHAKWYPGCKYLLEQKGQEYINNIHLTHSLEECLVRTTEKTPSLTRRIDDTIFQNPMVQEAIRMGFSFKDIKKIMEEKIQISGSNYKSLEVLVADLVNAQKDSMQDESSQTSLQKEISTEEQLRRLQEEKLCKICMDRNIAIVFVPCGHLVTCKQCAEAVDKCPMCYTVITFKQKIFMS

| SMILES | z-score [1] | z-score [2] | z-score [3] | z-score [4] | z-score [5] | z-score [6] | z-score [7] | z-score [8] | z-score [9] | z-score [10] | z-score [11] | z-score [12] | z-score [13] | composite z-score [14] | z-score [15] | z-score [16] | z-score [17] | z-score [18] | z-score [19] | composite z-score [20] |
| --- | --- | --- | --- | --- | --- | --- | --- | --- | --- | --- | --- | --- | --- | --- | --- | --- | --- | --- | --- | --- |
| COc1ccc([Si](C)(C)[C@H]2[C@H](CCO)O[C@@]3(C(=O)N(Cc4cccc(N5C(=O)c6cccc7cccc5c67)c4)c4ccccc43)[C@@H]2C)cc1 | -1.02 | 0.894 | -3.98 | -2.97 | -4.23 | -0.139 | 1.49 (inactive) | -1.02 | -1.34 | -2.92 (inactive) | -2.42 | 1.18 (inactive) | -4.22 (inactive) | 0.763 (inactive) | 1.51 (inactive) | 4.72 (inactive) | 0.0827 (inactive) | -0.511 (inactive) | -4.88 | 0.224 |
| COCCOC(=O)N1C(=O)[C@@]2(c3cc(C#CCCO)ccc31)[C@H](c1ccc(O)cc1)N1[C@H](c3ccccc3)[C@H](c3ccccc3)OC(=O)[C@H]1[C@@H]2C(=O)N1CCCCCCC1 | -0.0601 | 0.943 | 1.18 | 0.632 | -1.22 | -0.701 | -0.838 (inactive) | 0.242 | 0.271 | -0.44 (inactive) | -0.681 | 0.015 (inactive) | -0.216 (inactive) | 0.232 (inactive) | 0.915 (inactive) | 0.38 (inactive) | 0.27 (inactive) | -0.002 (inactive) | -0.98 | 0.23 |
| [N-]=[N+]=NCc1ccccc1C[C@]1(C(=O)NCc2ccccc2)COC(c2ccc(OCCCO)cc2)=N1 | -2.45 | -0.679 | -3.8 | -3.38 | -4.32 | 0.762 | 0.768 (inactive) | -0.891 | -2.3 | -1.42 (inactive) | -1.89 | 1.55 (inactive) | -5.64 (inactive) | 1.1 (inactive) | 0.385 (inactive) | 3.06 (inactive) | 1.45 (inactive) | 0.376 (inactive) | -4.15 | 0.488 |
| CC(c1ccccc1)C(O)C1C=CC2C(=O)N(c3ccccc3)C(=O)C2N1Nc1ccccc1F (stereo not given) | -0.221 | -0.146 | -0.77 | 0.214 | -0.975 | -1.13 | -0.994 (inactive) | 0.387 | -0.289 | 0.959 (inactive) | 0.677 | -0.817 (inactive) | 0.0907 (inactive) | 0.549 (inactive) | 0.533 (inactive) | -1.12 (inactive) | 0.0976 (inactive) | 0.669 (inactive) | 1.21 | 0.0859 |
| CC1CC/C=C\[C@H]2OC34C=CCN(c5ccc6ccccc6c5)C(=O)[C@H]3N(CCCCCO)C(=O)[C@@H]4C2C(=O)O1 (stereo not given in full) | 0.111 | 0.956 | 0.778 | 1.68 | -0.823 | -0.684 | -0.381 (inactive) | 1.1 | 0.401 | -0.292 (inactive) | -0.304 | -0.317 (inactive) | -0.634 (inactive) | -0.164 (inactive) | -0.484 (inactive) | -0.122 (inactive) | 0.11 (inactive) | 0.312 (inactive) | -0.0986 | -0.471 |
| CC(c1ccccc1)C(O)C1C=CC2C(=O)N(Cc3ccccc3)C(=O)C2N1n1cnnc1 (stereo not given) | -0.313 | 0.0487 | -0.547 | -0.0399 | -0.751 | 0.203 | -0.884 (inactive) | -0.107 | -0.526 | -0.694 (inactive) | -0.69 | -6.59 (inactive) | -0.652 (inactive) | 0.381 (inactive) | 0.492 (inactive) | 0.263 (inactive) | -0.491 (inactive) | -2.39 (inactive) | -0.161 | 0.456 |
| CC(C)N1C(=O)c2ccccc2[C@](C)(C(=O)NCCCN(C)C)[C@@H]1c1ccc(CO)cc1 | 0.415 | 0.302 | 0.446 | -0.0937 | -0.384 | 0.861 | -0.253 (inactive) | -0.13 | 0.413 | 0.565 (inactive) | 0.257 | -0.919 (inactive) | 0.627 (inactive) | 0.0044 (inactive) | -0.522 (inactive) | -0.283 (inactive) | 0.0957 (inactive) | -0.429 (inactive) | 0.842 | 0.0871 |
| O=C1OCCC/C=C\[C@H]2OC34C=CCN(CCN5CCOCC5)C(=O)[C@H]3N(CCO)C(=O)[C@@H]4C12 (stereo not given in full) | -1.18 | 1.72 | -0.615 | 1.31 | -0.832 | -0.41 | -1.21 (inactive) | -0.802 | 0.533 | -1.99 (inactive) | -0.881 | 0.0436 (inactive) | -0.562 (inactive) | 0.71 (inactive) | -0.317 (inactive) | 1.05 (inactive) | -1.12 (inactive) | -1.09 (inactive) | -0.654 | 0.685 |
| C#C[C@H](O[Si](C#CCCCCCC)(C(C)C)C(C)C)c1ccccc1 | 0.303 | 0.102 | -0.616 | 0.665 | 0.528 | 0.0244 | -0.324 (inactive) | 0.179 | -0.772 | 0.815 (inactive) | 0.465 | 0.0181 (inactive) | 0.221 (inactive) | -0.719 (inactive) | -0.984 (inactive) | -0.0669 (inactive) | 0.0687 (inactive) | 0.577 (inactive) | 0.783 | 0.0406 |
